We go through 43 sequences from PMC10726135, “HNF4α isoforms regulate the circadian balance between carbohydrate and lipid metabolism in the liver”.

The full ranking holds about 18,000 sequences; the median of “log2 normalized intensity” is about 0.36, and the highest 2% start at about 7.3. Shown is part of a subset that was picked to be rich in the highest values.

In this assay the target is T1, HNF4alpha8 (COS-7 nuclear extract) (Homo sapiens, UniProt P41235-5 1-452).
T1 sequence: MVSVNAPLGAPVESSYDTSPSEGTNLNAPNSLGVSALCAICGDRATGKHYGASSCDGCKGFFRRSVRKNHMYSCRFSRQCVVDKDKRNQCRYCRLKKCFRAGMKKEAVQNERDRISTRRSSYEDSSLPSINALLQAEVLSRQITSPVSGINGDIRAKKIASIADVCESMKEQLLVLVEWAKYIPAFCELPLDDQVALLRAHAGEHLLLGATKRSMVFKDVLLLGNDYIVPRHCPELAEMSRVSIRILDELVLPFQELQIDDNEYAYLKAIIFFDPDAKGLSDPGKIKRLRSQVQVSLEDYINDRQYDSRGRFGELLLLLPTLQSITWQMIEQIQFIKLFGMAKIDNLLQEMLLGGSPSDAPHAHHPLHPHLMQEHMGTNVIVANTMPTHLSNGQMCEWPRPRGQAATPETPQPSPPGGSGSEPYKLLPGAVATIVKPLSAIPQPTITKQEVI
Description: protein-binding microarray; COS-7 nuclear extract on double-stranded Agilent 4x180k PBM; binding buffer, salt, pH and temperature not given in the material; high values mean tight binding. The conditions noted are these: chain copies: 2; label: 3' end of strand 1 on the slide; dsDNA, one strand shown. In a few lines:
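A human HNF4α isoform was expressed in COS-7 cells by transient CaPO4 transfection, and nuclear extracts were prepared. These were applied to a custom Agilent SurePrint G3 4x180k array carrying ~44,000 test sequences in quadruplicate as double-stranded ~60-nt oligonucleotides, and an Agilent G2565CA scanner imaged bound HNF4α at 2-µm resolution. The background-corrected, normalized gProcessedSignal from Agilent software was used as the binding signal.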
With “AGTCCATGTGTTAAATAATAACACTCCCATGCCTAGGGAGATTAGAGTATCGGTCGA”, the binding signal was -0.441 log2 normalized intensity.
For “CCGTCTCTCACCAAATCCCTGCCCACATCCGCCTAGGGAGATTAGAGTATCGGTCGA” the value was 2.23 log2 normalized intensity; for “AGAGCGATCAAAGGTCACAGAGACCACAGGGCCTAGGGAGATTAGAGTATCGGTCGA”, 5.89 log2 normalized intensity.
The value for “TTATCTTACATGCCTTATCTGGTTCAAAGGGCCTAGGGAGATTAGAGTATCGGTCGA” was 3.33 log2 normalized intensity; that for “AGAATGGAGAAAACAACATTCCTTGTGTTTGCCTAGGGAGATTAGAGTATCGGTCGA” was 0.48 log2 normalized intensity; that for “AAGGTCACTAATTGGAAGCTCTTTCCCTCCGCCTAGGGAGATTAGAGTATCGGTCGA” was 0.732 log2 normalized intensity.
As to “ATCAAGGATTTTTTCTTGGACTTTGGTCATGCCTAGGGAGATTAGAGTATCGGTCGA”, the binding signal worked out at 8.58 log2 normalized intensity.
For “CCCCACTGTAGTAAGGGAGTGTGGGGTGGTGCCTAGGGAGATTAGAGTATCGGTCGA” the value was -0.92 log2 normalized intensity; for “CATGAAGCTTCCCCTTTAACCAATATTAGCGCCTAGGGAGATTAGAGTATCGGTCGA”, 0.107 log2 normalized intensity.
For the sequence “ATAGACTGTCCCTCAGTGTGGGACTTTGGTGCCTAGGGAGATTAGAGTATCGGTCGA”, the binding signal was 3.52 log2 normalized intensity.
Consider “AACCTTCATCTCTCTTTGTTGACATCTGCTGCCTAGGGAGATTAGAGTATCGGTCGA”, for which the binding signal was -0.0144 log2 normalized intensity.
For the sequence “GGGATGGACTTTGGCCCTCAGCCCAATGTGGCCTAGGGAGATTAGAGTATCGGTCGA”, the binding signal was 7.1 log2 normalized intensity.
The value for “CACTTTCCACTCTCTACTGATATGTCCTCCGCCTAGGGAGATTAGAGTATCGGTCGA” was 1.83 log2 normalized intensity; that for “TCTTATTTACCGAAATGTGGGTGAGGCTGTGCCTAGGGAGATTAGAGTATCGGTCGA” was 1.67 log2 normalized intensity; that for “TATGAGAGAGAGAGAGAGGTGGGCAAAGGTGCCTAGGGAGATTAGAGTATCGGTCGA” was 1.33 log2 normalized intensity.
For the sequence “TTGGACTCTGCCACTGGTTTGCACACACCAGCCTAGGGAGATTAGAGTATCGGTCGA”, the binding signal is 1.94 log2 normalized intensity.
The value for “AAAGCCTAGGCTCCAGGGCACTGCCCTTTGGCCTAGGGAGATTAGAGTATCGGTCGA” was 3.51 log2 normalized intensity.
For the sequence “ACCTCTGTAATAACTGCAGTGCCACTCGGGGCCTAGGGAGATTAGAGTATCGGTCGA”, the binding signal was determined as -0.418 log2 normalized intensity.
For “GAGTTTAAATGACCTCTGCCCTTCCACCCAGCCTAGGGAGATTAGAGTATCGGTCGA” the value was 5.16 log2 normalized intensity; for “TCAAATATTTGGATAATGTGCCCTTTGTACGCCTAGGGAGATTAGAGTATCGGTCGA”, 7.39 log2 normalized intensity.
Turning to “CTATGTCAGGCCATTTCACCTTTGCCCTGTGCCTAGGGAGATTAGAGTATCGGTCGA”, the binding signal came to 7.53 log2 normalized intensity.
Regarding “CCTCTGTCTCTCAGGCACAGCTCGACCTTTGCCTAGGGAGATTAGAGTATCGGTCGA”, the binding signal was determined as 6.7 log2 normalized intensity.
On to “GTCATAATTTGATCCAGTGTGCAAATGTGTGCCTAGGGAGATTAGAGTATCGGTCGA”, for which the binding signal was 2.05 log2 normalized intensity.
As to “CCCCCAGTGGAATGTGCCCTTTGACCTCTCGCCTAGGGAGATTAGAGTATCGGTCGA”, the binding signal was determined as 10.3 log2 normalized intensity.
Consider “CCATGACCTTTGTACTAATGATTTGTAAATGCCTAGGGAGATTAGAGTATCGGTCGA”, for which the binding signal worked out at 6.03 log2 normalized intensity.
In the case of “CCCAGTATGAGCGGCGCTGACCCCGGGAGCGCCTAGGGAGATTAGAGTATCGGTCGA”, the binding signal stood at 3.67 log2 normalized intensity.
On to “GAATAATCCCCTCCTGGACTTTGGTCTCATGCCTAGGGAGATTAGAGTATCGGTCGA”, for which the binding signal is 8 log2 normalized intensity.
On to “TGTCTCCAGAAATCAACCTTTGATCGTTTGGCCTAGGGAGATTAGAGTATCGGTCGA”, for which the binding signal came out at 6.77 log2 normalized intensity.
“TTTATCCTTTTTTGAAGGTTAAAGTCCATTGCCTAGGGAGATTAGAGTATCGGTCGA”: the binding signal was 7.82 log2 normalized intensity.
Consider “TGCACTTTACGTAAGATAAGGTGAACATACGCCTAGGGAGATTAGAGTATCGGTCGA”, for which the binding signal was determined as 1.09 log2 normalized intensity.
With “GGACTTGGGACTTTCGAGTTAATGCTGGAGGCCTAGGGAGATTAGAGTATCGGTCGA”, the binding signal stood at 3.2 log2 normalized intensity.
In the case of “CTTGGCTGTGCTGCCCTTTGCCCTTTGGGAGCCTAGGGAGATTAGAGTATCGGTCGA”, the binding signal was determined as 7.91 log2 normalized intensity.
As to “CAGATAATTACCTGGACTCTAGAGCCAGACGCCTAGGGAGATTAGAGTATCGGTCGA”, the binding signal amounted to 1.75 log2 normalized intensity.
For “GAGGTTCCTGGAACTCTGACCTTTGCCCCCGCCTAGGGAGATTAGAGTATCGGTCGA” the value was 10.3 log2 normalized intensity; for “CTACTACTTGACCTTTGAAACATATCCAGAGCCTAGGGAGATTAGAGTATCGGTCGA”, 6.31 log2 normalized intensity.
For the sequence “GTACCTTGACCTTCTCTGTTAACCCTTTGCGCCTAGGGAGATTAGAGTATCGGTCGA”, the binding signal is 4.52 log2 normalized intensity.
For “CCATTTTGGACTTTGACCTCCAAAATTATAGCCTAGGGAGATTAGAGTATCGGTCGA”, the binding signal stood at 10.9 log2 normalized intensity.
For “TGGTGCTATCTTTGCTCACTGTAACCTTTGGCCTAGGGAGATTAGAGTATCGGTCGA” the value was 4.34 log2 normalized intensity.
For “TTTTCAACATATACTTTGAACTTGTTTTTTGCCTAGGGAGATTAGAGTATCGGTCGA” the value was 2.56 log2 normalized intensity.
As for “ACTACTAACCGAAAGTCTGACCCTTGACCAGCCTAGGGAGATTAGAGTATCGGTCGA”, the binding signal was determined as 7.2 log2 normalized intensity.
With “CACCTGTGTCAACATGGACTTTGTTGTTTGGCCTAGGGAGATTAGAGTATCGGTCGA”, the binding signal is 4.99 log2 normalized intensity.
For “CCTCCTGTGGTAATAAGTTGGTGGACGCTGGCCTAGGGAGATTAGAGTATCGGTCGA” the value was 1.13 log2 normalized intensity; for “CTCTAACCACTTTGAAATAGTGACCTCTGCGCCTAGGGAGATTAGAGTATCGGTCGA”, 5.01 log2 normalized intensity.
